# Laboratory results reported in PubChem BioAssay (EPA / NIEHS).
# Activity calls are given as the source filed them. The calls were made as follows: active = hit-call score of the fitted dose curve at least 0.9, where 1 is the maximum; inactive = score below 0.9.
# What was measured:
# [1] = ATG_E_Box_CIS: Attagene CIS-FACTORIAL HepG2 Assay for human Enhancer Box (E-box) (AID 2282936); conditions: HepG2 E-box cis-reporter transcription, actives raise or lower the signal
# Method in brief: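 Endogenous transcription factor activity was sensed in human HepG2 liver cells through transfected cis-promoter reporter units. After 24 h of dosing, total RNA was reverse-transcribed and reporter cDNA resolved by capillary electrophoresis.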
# [2] = ATG_M_61_CIS: Attagene CIS-FACTORIAL HepG2 Assay for M61 Transcription Factor (Internal Marker) (AID 2282937); conditions: HepG2 Attagene CIS-FACTORIAL M61 internal marker reporter; actives raise or lower the signal
# Method in brief: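 Using transiently transfected HepG2 liver cells, reporter transcript levels were assessed 24 h post-dosing by RT-PCR and capillary electrophoresis. Changes in either direction were fitted relative to DMSO controls.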
# [3] = ATG_EGR_CIS: Attagene CIS-FACTORIAL HepG2 Assay for human Early Growth Response 1 (EGR1) (AID 2282938); conditions: HepG2 Attagene CIS-FACTORIAL EGR reporter mRNA; actives raise or lower the signal
# Method in brief: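 Fluorescent capillary-electrophoresis signal of reporter cDNA fragments serves as read-out. HepG2 cells bear transiently transfected cis-promoter reporter units and are exposed 24 h; gain- or loss-of-signal is fitted against DMSO.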
# [4] = ATG_M_19_CIS: Attagene CIS-FACTORIAL HepG2 Assay for M19 Transcription Factor (Internal Marker) (AID 2282939); conditions: HepG2 Attagene CIS-FACTORIAL M19 internal marker reporter; actives raise or lower the signal
# Method in brief: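 HepG2 cells transiently transfected with cis-regulated multiple reporter transcription units were dosed for 24 h; reporter mRNA was quantified by RT-PCR, 6-FAM primer-extension labelling, HpaI digestion and capillary electrophoresis, with bidirectional fitting against DMSO baseline.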
# [5] = ATG_Ets_CIS: Attagene CIS-FACTORIAL HepG2 Assay for human Erythroblast Transformation Specific (ETS) (AID 2282941); conditions: HepG2 ETS cis-reporter transcription, actives raise or lower the signal
# Method in brief: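 Bidirectional fit versus DMSO of reporter mRNA signal, detected by RT-PCR and capillary electrophoresis in HepG2 cells transiently transfected with cis-element reporters and dosed 24 h.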
# [6] = molecular target: Hepatocyte nuclear factor 3-beta (Homo sapiens) (UniProt Q9Y261); experiment: ATG_FoxA2_CIS: Attagene CIS-FACTORIAL HepG2 Assay for human Forkhead box A2 (FOXA2) (AID 2282942); conditions: HepG2 cis-reporter transcription factor activity, 24 h; actives raise or lower the signal
# Method in brief: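 Fluorescence signal of reporter cDNA fragments, separated by capillary electrophoresis, reflects endogenous transcription factor activity in transfected HepG2 after 24 h. Both increases and decreases fitted against DMSO.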
# [7] = ATG_FoxO_CIS: Attagene CIS-FACTORIAL HepG2 Assay for human Forkhead box O (FoxO) (AID 2282943); conditions: HepG2 Attagene cis-reporter, FoxO element, mRNA; actives raise or lower the signal
# Method in brief: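 Values reflect reporter mRNA induction or loss in HepG2 cells 24 h post-dosing, fitted bidirectionally with DMSO as negative control and baseline. Detection used RT-PCR and fluorescence capillary electrophoresis.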
# [8] = ATG_GATA_CIS: Attagene CIS-FACTORIAL HepG2 Assay for human GATA Binding Protein (AID 2282944); conditions: HepG2 GATA cis-element reporter, Attagene multiplex mRNA; actives raise or lower the signal
# Method in brief: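 HepG2 cells transiently transfected with multiplexed cis-element reporter units reflecting endogenous transcription factor activity; reporter mRNA measured after 24 h dosing by RT-PCR, 6-FAM labeling, HpaI digestion and capillary electrophoresis. Bidirectional fitting versus DMSO baseline.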
# [9] = ATG_GLI_CIS: Attagene CIS-FACTORIAL HepG2 Assay for human Zinc Finger Protein GLI1 (AID 2282945); conditions: HepG2, Attagene cis-factorial reporter mRNA, GLI element; actives raise or lower the signal
# Method in brief: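 HepG2 cells transiently transfected with cis-promoter multiplexed reporter units report endogenous transcription factor activity. After 24 h chemical exposure, reporter mRNA was quantified by RT-PCR, 6-FAM labelling, HpaI digestion and capillary electrophoresis, with bidirectional fitting against DMSO.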
# [10] = molecular target: Bile acid receptor (Homo sapiens) (UniProt Q96RI1); experiment: ATG_IR1_CIS: Attagene CIS-FACTORIAL HepG2 Assay for human Nuclear Receptor Subfamily 1 Group H Member 4 (NR1H4), IR1 submotif (AID 2282946); conditions: IR1 reporter transcription, actives raise or lower the signal
# Method in brief: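 Readout: reporter transcript levels by RT-PCR with fluorescent capillary electrophoresis, from HepG2 cells transiently transfected with multiplexed cis-regulated reporters and dosed 24 h. Gain- or loss-of-signal fitted versus DMSO negative control.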
# [11] = ATG_GRE_CIS: Attagene CIS-FACTORIAL HepG2 Assay for human Glucocorticoid Response Elements (GRE) (AID 2282947); conditions: HepG2 GRE cis-reporter, Attagene multiplex mRNA; actives raise or lower the signal
# Method in brief: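 Cells (HepG2) bearing transfected cis-promoter reporter transcription units were treated with chemical for 24 hours. Reporter mRNA was measured via RT-PCR with capillary electrophoresis, and activity was fitted in both directions relative to DMSO.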
# [12] = ATG_ISRE_CIS: Attagene CIS-FACTORIAL HepG2 Assay for human Interferon Regulatory Factor 1 (IRF1) binding to an Interferon-Stimulated Response Element (ISRE) (AID 2282948); conditions: HepG2 ISRE cis-reporter (Attagene), mRNA transcription readout; actives raise or lower the signal
# Method in brief: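 Uses HepG2 liver cells transfected with cis-regulated reporters and measures mRNA 24 h post-dosing through RT-PCR, primer-extension labelling and capillary electrophoresis, with DMSO as negative control.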
# [13] = ATG_M_32_CIS: Attagene CIS-FACTORIAL HepG2 Assay for M32 Transcription Factor (Internal Marker) (AID 2282949); conditions: HepG2 Attagene cis-factorial M32 reporter, mRNA; actives raise or lower the signal;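 also: background control marker of the multiplexed CIS panel rather than a real target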
# Method in brief: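 HepG2 transfectants (cis-regulated reporter transcription units) dosed 24 h. Reporter mRNA by RT-PCR plus CE, analysed as gain or loss relative to DMSO.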
# [14] = ATG_M_06_CIS: Attagene CIS-FACTORIAL HepG2 Assay for M06 Transcription Factor (Internal Marker) (AID 2282950); conditions: HepG2 Attagene CIS-FACTORIAL M06 internal marker reporter; actives raise or lower the signal
# Method in brief: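 HepG2 cells transiently transfected with cis-regulated multiple reporter transcription units were exposed to chemical for 24 h; reporter mRNA was quantified by RT-PCR, 6-FAM primer labelling, HpaI digestion and capillary electrophoresis, fitted bidirectionally against DMSO.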
# [15] = molecular target: Hypoxia-inducible factor 1-alpha (Homo sapiens) (UniProt Q16665); experiment: ATG_HIF1a_CIS: Attagene CIS-FACTORIAL HepG2 Assay for human Hypoxia Inducible Factor 1 (HIF1A) (AID 2282951); conditions: HepG2 Attagene cis-factorial HIF1a reporter transcription; actives raise or lower the signal
# Method in brief: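 Endogenous-TF cis reporter readout, human HepG2 cells, 24 h incubation; mRNA detected via RT-PCR and capillary electrophoresis fluorescence; DMSO-normalised bidirectional fitting.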
# [16] = molecular target: Hepatocyte nuclear factor 6 (Homo sapiens) (UniProt Q9UBC0); experiment: ATG_HNF6_CIS: Attagene CIS-FACTORIAL HepG2 Assay for human Hepatocyte Nuclear Factor 6 (HNF6) (AID 2282952); conditions: HepG2 Attagene cis-factorial HNF6 reporter transcription; actives raise or lower the signal
# Method in brief: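 Using cis-element reporters in HepG2 liver cells, the assay tracks endogenous factor-driven transcription 24 h post-dosing. Signal comes from 6-FAM-labelled, HpaI-digested RT-PCR fragments, with gain or loss scored against DMSO.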
# [17] = molecular target: Heat shock factor protein 1 (Homo sapiens) (UniProt Q00613); experiment: ATG_HSE_CIS: Attagene CIS-FACTORIAL HepG2 Assay for human Heat Shock Transcription Factor 1 (HSE) (AID 2282953); conditions: HepG2 HSE cis-reporter, Attagene RNA transcription; actives raise or lower the signal
# Method in brief: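 HepG2 cells transiently transfected with multiple reporter transcription units under cis-regulatory promoter control, measuring endogenous transcription factor activity. After 24 h chemical exposure, reporter mRNA quantified by RT-PCR, fluorescent labelling, HpaI digestion and capillary electrophoresis; bidirectional fit versus DMSO.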
# [18] = ATG_MRE_CIS: Attagene CIS-FACTORIAL HepG2 Assay for human Metal Responsive Element (MRE) (AID 2282954); conditions: HepG2 MRE cis-reporter transcription, Attagene multiplex; actives raise or lower the signal
# Method in brief: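 Cells were transfected with cis-promoter reporter transcription units, then dosed for 24 h. RNA was reverse-transcribed, amplified, fluorescently labelled and resolved by capillary electrophoresis, and activity was fitted in both directions relative to DMSO.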
# [19] = ATG_PBREM_CIS: Attagene CIS-FACTORIAL HepG2 Assay for human Phenobarbital-responsive Enhancer Module (PBREM) (AID 2282955); conditions: HepG2 PBREM cis-reporter, Attagene multiplexed transcription; actives raise or lower the signal
# Method in brief: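 Readout: reporter mRNA, fluorescent RT-PCR fragments separated by capillary electrophoresis. System: HepG2 transiently transfected with cis-regulated reporter units. Exposure: 24 h. Analysis: bidirectional, DMSO baseline.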
# [20] = ATG_ERE_CIS: Attagene CIS-FACTORIAL HepG2 Assay for Estrogen Response Element (ERE) (AID 2282940); conditions: HepG2 ERE cis-reporter, Attagene RNA transcript; actives raise or lower the signal
# Method in brief: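 HepG2 cells transiently transfected with cis-promoter-driven multiplexed reporter transcription units report endogenous TF activity. After 24 h compound exposure, reporter mRNA is quantified by RT-PCR with capillary electrophoresis fluorescence; bidirectional fitting versus DMSO baseline.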
# Heat shock factor protein 1 (Homo sapiens), sequence (Q00613 whole entry, looked up): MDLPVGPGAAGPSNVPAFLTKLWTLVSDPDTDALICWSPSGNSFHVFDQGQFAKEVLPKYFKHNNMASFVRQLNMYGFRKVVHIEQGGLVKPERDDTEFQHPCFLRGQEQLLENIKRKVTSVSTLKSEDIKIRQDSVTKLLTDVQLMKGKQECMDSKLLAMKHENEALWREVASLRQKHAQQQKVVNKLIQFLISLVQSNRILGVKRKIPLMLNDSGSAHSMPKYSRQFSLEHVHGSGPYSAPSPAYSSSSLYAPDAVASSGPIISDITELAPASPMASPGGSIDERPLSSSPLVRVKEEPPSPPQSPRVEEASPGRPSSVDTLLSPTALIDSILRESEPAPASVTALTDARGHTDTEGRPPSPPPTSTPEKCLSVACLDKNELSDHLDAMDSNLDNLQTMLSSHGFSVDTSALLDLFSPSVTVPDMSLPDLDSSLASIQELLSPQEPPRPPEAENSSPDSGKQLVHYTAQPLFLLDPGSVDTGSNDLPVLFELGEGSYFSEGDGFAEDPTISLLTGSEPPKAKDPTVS
# Bile acid receptor (Homo sapiens), sequence (Q96RI1 whole entry, looked up): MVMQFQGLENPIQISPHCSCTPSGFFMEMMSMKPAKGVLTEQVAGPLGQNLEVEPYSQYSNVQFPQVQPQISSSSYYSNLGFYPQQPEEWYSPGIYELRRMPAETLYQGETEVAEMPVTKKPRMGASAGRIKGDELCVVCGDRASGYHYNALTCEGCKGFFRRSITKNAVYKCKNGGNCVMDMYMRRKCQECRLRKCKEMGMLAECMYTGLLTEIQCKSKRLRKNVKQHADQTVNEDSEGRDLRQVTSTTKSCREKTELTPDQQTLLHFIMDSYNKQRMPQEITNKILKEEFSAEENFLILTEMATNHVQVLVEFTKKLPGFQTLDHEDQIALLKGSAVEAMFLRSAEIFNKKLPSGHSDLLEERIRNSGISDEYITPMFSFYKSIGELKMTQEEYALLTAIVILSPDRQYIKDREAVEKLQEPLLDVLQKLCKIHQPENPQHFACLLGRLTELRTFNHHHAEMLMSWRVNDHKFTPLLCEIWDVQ
# Hypoxia-inducible factor 1-alpha (Homo sapiens), sequence (Q16665 whole entry, looked up): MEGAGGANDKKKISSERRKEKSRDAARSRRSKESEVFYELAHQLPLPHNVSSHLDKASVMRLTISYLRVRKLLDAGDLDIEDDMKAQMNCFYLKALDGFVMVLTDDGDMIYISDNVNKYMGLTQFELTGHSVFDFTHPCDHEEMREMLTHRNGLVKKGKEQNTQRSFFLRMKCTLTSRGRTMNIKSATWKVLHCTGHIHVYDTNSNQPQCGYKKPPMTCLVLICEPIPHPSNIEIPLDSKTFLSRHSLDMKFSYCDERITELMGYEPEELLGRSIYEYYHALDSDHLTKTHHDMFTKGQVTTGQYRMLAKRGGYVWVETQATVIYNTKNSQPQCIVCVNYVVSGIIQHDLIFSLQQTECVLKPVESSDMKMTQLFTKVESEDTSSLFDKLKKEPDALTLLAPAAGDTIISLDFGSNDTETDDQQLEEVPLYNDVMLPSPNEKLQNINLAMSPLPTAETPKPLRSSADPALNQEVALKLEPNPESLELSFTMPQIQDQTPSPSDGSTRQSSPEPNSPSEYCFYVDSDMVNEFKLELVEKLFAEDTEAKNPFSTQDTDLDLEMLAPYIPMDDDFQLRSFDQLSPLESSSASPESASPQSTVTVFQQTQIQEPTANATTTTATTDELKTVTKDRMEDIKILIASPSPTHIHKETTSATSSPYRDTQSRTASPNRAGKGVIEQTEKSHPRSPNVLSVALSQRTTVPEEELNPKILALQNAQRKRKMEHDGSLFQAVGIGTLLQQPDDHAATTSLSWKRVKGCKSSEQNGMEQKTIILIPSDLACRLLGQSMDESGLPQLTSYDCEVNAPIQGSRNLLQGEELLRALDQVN
# Hepatocyte nuclear factor 6 (Homo sapiens), sequence (Q9UBC0 whole entry, looked up, the tested form may be a part): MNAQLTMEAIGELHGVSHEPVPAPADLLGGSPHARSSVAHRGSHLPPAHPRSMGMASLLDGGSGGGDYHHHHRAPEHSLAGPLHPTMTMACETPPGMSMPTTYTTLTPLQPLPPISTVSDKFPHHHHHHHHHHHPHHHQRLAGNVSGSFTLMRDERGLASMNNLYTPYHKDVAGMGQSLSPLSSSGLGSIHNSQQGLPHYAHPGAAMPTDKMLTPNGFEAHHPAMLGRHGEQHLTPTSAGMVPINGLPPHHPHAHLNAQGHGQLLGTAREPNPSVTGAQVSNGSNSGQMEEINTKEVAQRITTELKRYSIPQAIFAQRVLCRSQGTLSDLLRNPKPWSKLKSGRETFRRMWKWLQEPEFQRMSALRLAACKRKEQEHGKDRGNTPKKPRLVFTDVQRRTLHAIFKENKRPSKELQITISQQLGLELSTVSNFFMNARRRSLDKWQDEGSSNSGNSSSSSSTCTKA
# Hepatocyte nuclear factor 3-beta (Homo sapiens), sequence (Q9Y261 whole entry, looked up, the tested form may be a part): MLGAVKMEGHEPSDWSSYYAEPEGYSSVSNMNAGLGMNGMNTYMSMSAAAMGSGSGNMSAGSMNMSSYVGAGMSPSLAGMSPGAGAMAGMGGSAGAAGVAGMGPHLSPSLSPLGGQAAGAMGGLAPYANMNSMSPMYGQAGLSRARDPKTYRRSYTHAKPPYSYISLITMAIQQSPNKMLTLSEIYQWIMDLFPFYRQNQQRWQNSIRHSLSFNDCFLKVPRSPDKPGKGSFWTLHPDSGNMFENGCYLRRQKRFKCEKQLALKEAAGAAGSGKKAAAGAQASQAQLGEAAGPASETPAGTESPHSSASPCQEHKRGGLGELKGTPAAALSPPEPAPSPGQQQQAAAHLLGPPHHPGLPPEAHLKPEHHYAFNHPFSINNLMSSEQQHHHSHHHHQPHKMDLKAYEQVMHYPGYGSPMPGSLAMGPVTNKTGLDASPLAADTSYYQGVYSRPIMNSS
smiles,measurement,setting,value
Nc1ccc(N)c2c1C(=O)c1ccccc1C2=O,outcome,[1],inactive
same,outcome,[2],inactive
same,outcome,[3],inactive
same,outcome,[4],inactive
same,outcome,[5],inactive
same,outcome,[6],inactive
same,outcome,[7],inactive
same,outcome,[8],inactive
same,outcome,[9],inactive
same,outcome,[10],inactive
same,outcome,[11],inactive
same,outcome,[12],inactive
same,outcome,[13],inactive
same,outcome,[14],inactive
same,outcome,[15],inactive
same,outcome,[16],inactive
same,outcome,[17],inactive
same,outcome,[18],inactive
same,outcome,[19],inactive
Nc1c(Cl)cc(Cl)cc1[N+](=O)[O-],AC50,[1],92 µM (active)
same,outcome,[2],inactive
same,outcome,[3],inactive
same,outcome,[4],inactive
same,outcome,[20],inactive
same,outcome,[5],inactive
same,outcome,[6],inactive
same,outcome,[7],inactive
same,outcome,[8],inactive
same,outcome,[9],inactive
same,outcome,[12],inactive
same,outcome,[13],inactive
same,outcome,[14],inactive
same,outcome,[15],inactive
same,outcome,[16],inactive
same,outcome,[18],inactive
same,outcome,[19],inactive
Brc1ccc(Br)c(Br)c1,outcome,[1],inactive
same,outcome,[2],inactive
same,outcome,[3],inactive
same,outcome,[4],inactive
same,outcome,[20],inactive
same,outcome,[5],inactive
same,outcome,[6],inactive
same,outcome,[7],inactive
same,outcome,[8],inactive
same,outcome,[9],inactive
same,outcome,[12],inactive
same,outcome,[13],inactive
same,outcome,[15],inactive
same,outcome,[16],inactive
same,outcome,[17],inactive
same,outcome,[18],inactive
COc1cccc(OC)c1O,outcome,[1],inactive
same,outcome,[2],inactive
same,outcome,[3],inactive
same,outcome,[4],inactive
same,outcome,[5],inactive
same,outcome,[6],inactive
same,outcome,[7],inactive
same,outcome,[8],inactive
same,outcome,[9],inactive
same,outcome,[10],inactive
same,outcome,[11],inactive
same,outcome,[12],inactive
same,outcome,[13],inactive
same,outcome,[14],inactive
same,outcome,[15],inactive
same,outcome,[16],inactive
same,outcome,[17],inactive
same,outcome,[18],inactive
same,outcome,[19],inactive
CCC(C)c1cc([N+](=O)[O-])cc([N+](=O)[O-])c1OC(=O)OC(C)C (stereo not drawn),AC50,[1],100 µM (active)
same,outcome,[2],inactive
same,AC50,[3],26.5 µM (active)
same,outcome,[4],inactive
same,AC50,[5],26.1 µM (active)
same,AC50,[6],62.6 µM (active)
same,AC50,[7],164 µM (active)
same,AC50,[8],24.1 µM (active)
same,AC50,[9],27.1 µM (active)
same,AC50,[10],27.4 µM (active)
same,outcome,[11],inactive
same,AC50,[12],24.3 µM (active)
same,AC50,[13],49.2 µM (active)
same,outcome,[14],inactive
same,outcome,[15],inactive
same,outcome,[16],inactive
same,AC50,[17],26.6 µM (active)
same,AC50,[18],34.8 µM (active)
same,outcome,[19],inactive
COCCc1ccc(OCC(O)CNC(C)C)cc1 (stereo not drawn),outcome,[1],inactive
same,outcome,[2],inactive
same,outcome,[3],inactive
same,outcome,[4],inactive
same,outcome,[5],inactive
same,outcome,[6],inactive
same,outcome,[7],inactive
same,outcome,[8],inactive
same,outcome,[9],inactive
same,outcome,[10],inactive
same,outcome,[11],inactive
same,outcome,[12],inactive
same,outcome,[13],inactive
same,outcome,[14],inactive
same,outcome,[16],inactive
same,outcome,[18],inactive
same,outcome,[19],inactive
CCCC[P+](CCCC)(CCCC)CCCC,outcome,[1],inactive
same,outcome,[2],inactive
same,outcome,[3],inactive
same,outcome,[4],inactive
same,outcome,[5],inactive
same,outcome,[6],inactive
same,outcome,[7],inactive
same,outcome,[8],inactive
same,outcome,[9],inactive
same,outcome,[10],inactive
same,outcome,[11],inactive
same,outcome,[12],inactive
same,outcome,[13],inactive
same,outcome,[14],inactive
same,outcome,[15],inactive
same,outcome,[17],inactive
same,outcome,[18],inactive
same,outcome,[19],inactive
C/C=C(\C)C(=O)OCCc1ccccc1,outcome,[1],inactive
same,outcome,[2],inactive
same,outcome,[3],inactive
same,outcome,[4],inactive
same,outcome,[5],inactive
same,outcome,[6],inactive
same,outcome,[7],inactive
same,outcome,[8],inactive
same,outcome,[9],inactive
same,outcome,[10],inactive
same,outcome,[11],inactive
same,outcome,[12],inactive
same,outcome,[13],inactive
same,outcome,[15],inactive
same,outcome,[16],inactive
same,outcome,[17],inactive
same,outcome,[18],inactive
same,outcome,[19],inactive
